# Measurements reported in the supplement of paper PMC10338343.
# ± gives the standard deviation. In all, about 6,600 sequences were measured (“pre-steady-state target cleavage rate”: median about 0.07, highest 2% from about 0.72 on). The sample as a whole holds a higher share of the highest values than the screen did.
# System: MIWI (PIWIL1) piRISC loaded with Kctd7 piRNA (30 nt)
# Assay: pre-steady-state target cleavage rate (min^-1); MIWI and MILI are mouse PIWI proteins and EfPiwi is from a freshwater sponge; tags in brackets are library labels; higher = faster piRNA-guided slicing of the target
# Settings: guide: Kctd7 piRNA 5'p-UGUUAAUCUCUCAGAGAAGGUGACAGUGAU; auxiliary factor: 500 nM mouse GTSF1
# Method: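 Cleave-'n-Seq: a library of target RNAs (target site embedded in constant flanks, ACAGCATTCCGCGTTAGTGATATCCG... 5' flank; DNA-blocked outside the site) at 0.1 nM was incubated with 1 nM active mouse MILI or MIWI piRISC (synthetic 5'-monophosphorylated piRNA guide) with or without 500 nM mouse GTSF1 at 33 °C for 1 min to 16 h. Uncleaved targets were sequenced and normalised to non-target controls, and the pooled three trials were fitted to a burst-and-steady-state model to give the pre-steady-state cleavage rate (min^-1; k3 is constrained to at most 1e-4). Sequence is the target site only; target names encode pairing extent (gX:gY) and contiguous / 1-mismatch / 2-mismatch / bulge geometry. Fits with R² ≤ 0 are excluded.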
row,Sequence,pre-steady-state target cleavage rate
1,AUCACUCACACCUUCUCUGAGAGAUUAACA,0.587 ± 0.027
2,UAGUGACUCUCCUUCUCUGAGAGUUUAACA,0.035 ± 0.007
3,UAGUGACUCACCUUGUCUGUGAGAUUAACA,0.0416 ± 0.0061
4,UAGUGACAGUCCUUCUCAGAGAGUUUAACA,0.0044 ± 0.0027
5,AUCACUGUCACCUUCUCCUGAGAGAUUAACA,0.645 ± 0.17
6,UAGUCAGUCACCUUCUCUGAGAGAUUAACA,0.722 ± 0.034
7,AUCACUGUCAGCUUCUCUGAGAGUUUAACA,0.149 ± 0.018
8,UAGUGACUCACCUUCUCUGUGACAUUAACA,0.0765 ± 0.0076
9,UAGUGUGUGACCUUCUCUGUGAGAUUAACA,0.206 ± 0.016
10,UAGUGACUCACCUUCUCUGAGUGAUAAACA,0.0392 ± 0.007
11,AUCACUGUCACCUUGUCUGAGAGUUUAACA,0.745 ± 0.15
12,UUCUCUGUCACGUUCUCUGAGAGAUUAACA,0.564 ± 0.026
13,UAGACUGUCAUCCUUCUCUGAGAGAUUAACA,0.262 ± 0.023
14,AUCACUGUCAGCUUCUCUGUGAGAUUAACA,0.237 ± 0.013
15,AUCACUUGUCACCUUCUCUGAGAGAUUAACA,0.754 ± 0.12
16,AUCACUGUCACCUUUUCUGAGAGAUUAACA,0.748 ± 0.029
17,UAGACUGUCAGCUUCUCUGAGAGAUUAUCA,0.171 ± 0.024
18,AUCACUGUCACCUUGCUCUGAGAGAUUAACA,1.1 ± 0.18
19,UACACUGUGACCUUCUCUGAGAGAUUAACA,0.464 ± 0.037
20,UUCACUGUCUCCUUCACUGAGAGAUUAACA,0.393 ± 0.032
21,UUCACUGUCACCUUCUCUGAGAGAAAUACA,0.179 ± 0.038
22,UAGUGACACAGCUUCUCUGAGAGUUUAACA,0.0412 ± 0.0084
23,UAGUGUGUCACCAUCUCUGAGAGAUUAACA,0.609 ± 0.037
24,UAGUGACAGACCUUCUCUGAGAGACUAACA,0.0225 ± 0.0061
25,UAGUGUCUCACCUUCACUGAGAGAUUAACA,0.276 ± 0.019

row,Sequence,pre-steady-state target cleavage rate
1,AUCACUGUCACCUUCCCUGAGAGAUUAACA,0.449 ± 0.064
2,AUCACUGUCACCGUUCUCUGAGAGAUUAACA,0.774 ± 0.052
3,UAGUGAGUCACCUUCUCUGAGAGAAUAUCA,0.124 ± 0.041
4,UAGUGUGUCAGCUUCUCUGAGAGAUUAAGA,0.0938 ± 0.015
5,UAGACCUGUCACCUUCUCUGAGAGAUUAACA,0.652 ± 0.043
6,UAGUGACAGACCUUACUCUGAGAGAUUAACA,0.0198 ± 0.0041
7,UAGUGACUCACCAUCUCUGAGAGUUUAACA,0.173 ± 0.035
8,UAGUGAGACACCUUCUCUGAGAGAUUAAGA,0.0909 ± 0.019
9,AACACUGUCAGCUUCUCUGAGAGAUUAACA,0.753 ± 0.039
10,UAGACUGUCAGCCUUCUCUGAGAGAUUAACA,0.231 ± 0.024
11,UAGUGACACACCUUCUCUGAAAGAUUAACA,0.384 ± 0.029
12,UAGUGCGUCACCUUCUCUGAGAGAUUAACA,0.623 ± 0.04
13,UAGACUGUCACCGUCUCUGAGAGAUUAACA,0.769 ± 0.037
14,UUCAUCUGUCACCUUCUCUGAGAGAUUAACA,0.706 ± 0.03
15,UAGUCUGUCUCCAUCUCUGAGAGAUUAACA,0.509 ± 0.034
16,AUCACUGUCACCUUCUCUGAGAGAUUAACC [g2:g30:cont:t1C],0.387 ± 0.032
17,UAGUCUGUCACCUUCUCUGAGAGAUUAGACA,0.138 ± 0.041
18,UAGUCUGUCUCCUUCUGUGAGAGAUUAACA,0.536 ± 0.028
19,UAGUGUGUCGACCUUCUCUGAGAGAUUAACA,0.155 ± 0.017
20,UUCACUGUCAGCUUCUCUGAGAGAUUAACA,0.723 ± 0.032
21,UAGUGACUGACCUUCUCUGAGAGAUUAACA,0.363 ± 0.037
22,UUCCCUGUCACCUUCUCUGAGAGAUUAACA,0.502 ± 0.037
23,UUCACAGUCACGUUCUCUGAGAGAUUAACA,0.685 ± 0.027
24,UACAGUGUCACCUUCUCUGAGAGAUUAACA,0.663 ± 0.034
25,UACACUGUCACCGUUCUCUGAGAGAUUAACA,0.586 ± 0.03

row,Sequence,pre-steady-state target cleavage rate
1,UUCACUGUCACCUUCUCUGAGAGAAAAUGA,0.0429 ± 0.015
2,UACACUCUCACCUUCUCUGUGAGAUUAACA,0.141 ± 0.014
3,UAGUCUGUCACCUUCUCUGAGAGAAAUACA,0.0823 ± 0.015
4,UAGACUGUCGCCUUCUCUGAGAGAUUAACA,0.822 ± 0.064
5,UACACUGUCACCUUCUCCGAGAGAUUAACA,0.351 ± 0.051
6,UUCACUCUCACCUUCUCUGAGAGAUUAACA,0.54 ± 0.028
7,UAGUCUGUCACCUUCUCAGAGAGAUUUUGA,0.0587 ± 0.02
8,UACACUGUCACCUUCACUGUGAGAUUAACA,0.116 ± 0.015
9,UAGAGUGUCAGCUUCUCUGAGAGAUUAACA,0.772 ± 0.044
10,UUCACACUCACCUUCUCUGAGAGAUUUUGA,0.0972 ± 0.024
11,UAGUGACAGUGCUUCACUGAGAGAUUAACA,0.00805 ± 0.0033
12,UAGAGUGUCACCUACUCUGAGAGAUUAACA,0.765 ± 0.042
13,UAGUCUGUGACCUUCUGUGAGAGAUUAACA,0.399 ± 0.028
14,UACACUGUCUCCUUCUCUGAGAGAUUAACA,0.599 ± 0.034
15,UUGACUGUCUCCUUCUCUGAGAGAUUAACA,0.746 ± 0.04
16,UACACUGUCACCAUUCUCUGAGAGAUUAACA,0.674 ± 0.035
17,AUCAGACUCACCUUCUCUGAGAGAUUAACA,0.726 ± 0.045
18,UAGUCUGUCACCUUCUCUGAGACAUAAACA,0.0237 ± 0.0074
19,AUCACUGUCACCGUCUCUGAGAGAUUAACA,0.608 ± 0.038
20,UAGACUGUCAGCUUCUCUGAGAGAUUAACA,0.753 ± 0.05
21,AUCACUGUCACCUUCUCUGAGAGAUUAACG [g2:g30:cont:t1G],0.713 ± 0.037
22,UACACUGUCACCUUCUCCUGAGAGAUUAACA,0.115 ± 0.043
23,UAGUGACAGACCUUCCUCUGAGAGAUUAACA,0.0189 ± 0.004
24,AUCACUGUCACCUGCUCUGAGAGAUUAACA,0.673 ± 0.026
